# Experimental data published in ChEMBL document CHEMBL1961873, “Compounds: GSK PKIS; Assays: Nanosyn kinase panel” (2012).
# Experiments:
# [1] = target: Calcium/calmodulin-dependent protein kinase type II subunit alpha (Homo sapiens) (UniProt Q9UQM7); settings: at 1 µM;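 note: reported value is a mean percent inhibition of CAMK2A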
# [2] = target: Calcium/calmodulin-dependent protein kinase type II subunit delta (Homo sapiens) (UniProt Q13557); settings: at 0.1 µM
# [3] = target: Calcium/calmodulin-dependent protein kinase type II subunit delta (Homo sapiens) (UniProt Q13557); settings: at 1 µM
# [4] = target: T1, Calcium/calmodulin-dependent protein kinase type IV (Homo sapiens) (UniProt Q16566); settings: at 0.1 µM
# T1 sequence (whole entry): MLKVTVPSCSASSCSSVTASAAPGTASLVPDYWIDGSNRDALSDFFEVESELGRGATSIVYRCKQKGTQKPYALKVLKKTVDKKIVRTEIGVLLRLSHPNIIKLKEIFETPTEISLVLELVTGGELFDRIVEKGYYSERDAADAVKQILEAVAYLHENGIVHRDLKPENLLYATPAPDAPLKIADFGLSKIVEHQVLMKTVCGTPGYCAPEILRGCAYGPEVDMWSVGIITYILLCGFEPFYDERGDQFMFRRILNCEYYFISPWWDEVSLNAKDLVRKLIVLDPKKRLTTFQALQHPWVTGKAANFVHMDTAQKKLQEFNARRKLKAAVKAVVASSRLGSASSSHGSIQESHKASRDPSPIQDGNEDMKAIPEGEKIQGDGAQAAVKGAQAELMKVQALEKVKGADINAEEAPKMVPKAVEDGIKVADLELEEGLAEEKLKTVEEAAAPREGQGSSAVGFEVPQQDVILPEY
# [5] = target: T1, Calcium/calmodulin-dependent protein kinase type IV (Homo sapiens); settings: at 1 µM
# [6] = target: T2, Serine/threonine-protein kinase Chk1 (Homo sapiens) (UniProt O14757); settings: at 0.1 µM
# T2 sequence (whole entry): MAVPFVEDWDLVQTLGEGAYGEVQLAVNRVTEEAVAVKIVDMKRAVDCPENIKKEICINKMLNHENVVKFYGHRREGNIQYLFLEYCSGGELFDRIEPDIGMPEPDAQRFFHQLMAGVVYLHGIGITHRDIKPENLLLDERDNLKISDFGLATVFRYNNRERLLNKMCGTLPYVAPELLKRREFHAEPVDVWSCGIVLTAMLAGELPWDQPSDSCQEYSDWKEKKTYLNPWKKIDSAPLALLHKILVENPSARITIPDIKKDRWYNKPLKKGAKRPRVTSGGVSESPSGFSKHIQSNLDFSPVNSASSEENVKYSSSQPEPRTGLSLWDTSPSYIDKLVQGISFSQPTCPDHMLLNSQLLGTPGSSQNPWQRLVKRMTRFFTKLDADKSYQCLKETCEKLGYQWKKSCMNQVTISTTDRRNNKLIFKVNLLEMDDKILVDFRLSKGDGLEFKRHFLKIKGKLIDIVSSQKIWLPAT
# [7] = target: T2, Serine/threonine-protein kinase Chk1 (Homo sapiens); settings: at 1 µM
# [8] = target: Serine/threonine-protein kinase Chk2 (Homo sapiens) (UniProt O96017); settings: at 0.1 µM
# Serine/threonine-protein kinase Chk2 (Homo sapiens), sequence (O96017 whole entry): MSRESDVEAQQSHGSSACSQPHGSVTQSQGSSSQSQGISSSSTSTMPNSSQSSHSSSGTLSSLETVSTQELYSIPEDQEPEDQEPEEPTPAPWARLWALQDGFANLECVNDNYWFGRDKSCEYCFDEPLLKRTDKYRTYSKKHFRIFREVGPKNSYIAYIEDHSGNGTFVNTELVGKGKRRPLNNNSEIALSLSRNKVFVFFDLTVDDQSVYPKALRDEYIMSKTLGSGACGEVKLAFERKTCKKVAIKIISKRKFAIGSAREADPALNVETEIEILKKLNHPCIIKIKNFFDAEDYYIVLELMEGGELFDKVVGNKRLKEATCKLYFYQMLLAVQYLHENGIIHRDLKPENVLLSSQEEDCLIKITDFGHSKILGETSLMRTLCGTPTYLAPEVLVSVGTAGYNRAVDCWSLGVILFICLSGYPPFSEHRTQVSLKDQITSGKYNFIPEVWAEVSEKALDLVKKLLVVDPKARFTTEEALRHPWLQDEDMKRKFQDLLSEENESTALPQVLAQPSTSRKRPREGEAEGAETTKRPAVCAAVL
# [9] = target: Serine/threonine-protein kinase Chk2 (Homo sapiens) (UniProt O96017); settings: at 1 µM
# [10] = target: Death-associated protein kinase 1 (Homo sapiens) (UniProt P53355); settings: at 0.1 µM
# Death-associated protein kinase 1 (Homo sapiens), sequence (P53355 whole entry, looked up): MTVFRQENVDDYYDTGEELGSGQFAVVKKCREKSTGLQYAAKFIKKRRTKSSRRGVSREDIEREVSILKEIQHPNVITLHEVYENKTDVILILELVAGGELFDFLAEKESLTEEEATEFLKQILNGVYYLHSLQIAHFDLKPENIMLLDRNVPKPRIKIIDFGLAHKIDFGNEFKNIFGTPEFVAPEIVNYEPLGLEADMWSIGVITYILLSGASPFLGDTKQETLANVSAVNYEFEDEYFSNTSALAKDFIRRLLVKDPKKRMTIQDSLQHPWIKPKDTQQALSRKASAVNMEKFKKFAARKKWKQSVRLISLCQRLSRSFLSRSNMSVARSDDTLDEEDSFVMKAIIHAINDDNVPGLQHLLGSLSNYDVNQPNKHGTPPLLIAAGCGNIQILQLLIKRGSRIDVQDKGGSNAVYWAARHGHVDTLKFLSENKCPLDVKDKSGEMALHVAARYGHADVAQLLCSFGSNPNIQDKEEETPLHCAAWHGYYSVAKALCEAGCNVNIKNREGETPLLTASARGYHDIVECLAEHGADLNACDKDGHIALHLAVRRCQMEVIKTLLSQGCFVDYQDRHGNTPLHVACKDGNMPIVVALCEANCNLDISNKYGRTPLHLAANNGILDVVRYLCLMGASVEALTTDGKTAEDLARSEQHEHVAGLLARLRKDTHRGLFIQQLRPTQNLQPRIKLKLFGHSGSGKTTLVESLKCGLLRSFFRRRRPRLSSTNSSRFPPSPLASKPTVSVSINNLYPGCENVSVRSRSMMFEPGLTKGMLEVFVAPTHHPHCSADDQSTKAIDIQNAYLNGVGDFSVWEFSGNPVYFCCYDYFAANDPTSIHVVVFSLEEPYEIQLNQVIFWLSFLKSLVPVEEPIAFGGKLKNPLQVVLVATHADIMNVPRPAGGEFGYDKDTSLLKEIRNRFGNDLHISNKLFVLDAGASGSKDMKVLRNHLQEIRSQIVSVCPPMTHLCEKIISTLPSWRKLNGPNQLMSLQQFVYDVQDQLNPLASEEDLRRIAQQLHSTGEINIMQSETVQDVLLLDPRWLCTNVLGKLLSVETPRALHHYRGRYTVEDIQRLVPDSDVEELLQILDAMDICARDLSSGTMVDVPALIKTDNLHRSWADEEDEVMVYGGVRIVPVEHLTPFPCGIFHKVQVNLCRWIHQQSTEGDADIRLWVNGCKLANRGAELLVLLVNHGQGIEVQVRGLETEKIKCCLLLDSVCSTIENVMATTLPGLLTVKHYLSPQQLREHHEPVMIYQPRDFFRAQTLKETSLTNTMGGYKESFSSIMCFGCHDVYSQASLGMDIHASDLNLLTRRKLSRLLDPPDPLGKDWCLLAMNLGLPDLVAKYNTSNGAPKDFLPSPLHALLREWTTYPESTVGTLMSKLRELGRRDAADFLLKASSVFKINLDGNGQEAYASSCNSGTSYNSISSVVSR
# [11] = target: Death-associated protein kinase 1 (Homo sapiens) (UniProt P53355); settings: at 1 µM
# [12] = target: T3, Serine/threonine-protein kinase DCLK2 (Homo sapiens) (UniProt Q8N568); settings: at 0.1 µM
# T3 sequence (whole entry): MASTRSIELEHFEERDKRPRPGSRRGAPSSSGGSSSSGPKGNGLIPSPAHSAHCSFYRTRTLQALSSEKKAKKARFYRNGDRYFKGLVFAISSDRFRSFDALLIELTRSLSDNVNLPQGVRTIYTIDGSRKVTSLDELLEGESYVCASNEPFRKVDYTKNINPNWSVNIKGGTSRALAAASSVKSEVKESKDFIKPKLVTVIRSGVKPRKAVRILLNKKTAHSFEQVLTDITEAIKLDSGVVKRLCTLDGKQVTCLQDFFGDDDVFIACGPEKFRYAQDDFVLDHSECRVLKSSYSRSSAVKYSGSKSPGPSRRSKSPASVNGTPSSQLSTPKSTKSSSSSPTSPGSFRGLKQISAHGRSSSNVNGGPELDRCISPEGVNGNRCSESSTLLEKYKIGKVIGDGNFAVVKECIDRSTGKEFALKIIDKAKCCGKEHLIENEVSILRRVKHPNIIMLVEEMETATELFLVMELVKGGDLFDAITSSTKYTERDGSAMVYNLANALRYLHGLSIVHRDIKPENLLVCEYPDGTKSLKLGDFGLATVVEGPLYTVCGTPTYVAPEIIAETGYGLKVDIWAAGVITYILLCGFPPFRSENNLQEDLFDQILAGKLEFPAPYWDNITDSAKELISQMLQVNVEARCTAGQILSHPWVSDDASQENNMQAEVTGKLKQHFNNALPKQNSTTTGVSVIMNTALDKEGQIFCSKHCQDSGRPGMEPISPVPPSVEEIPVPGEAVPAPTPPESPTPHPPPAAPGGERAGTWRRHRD
# [13] = target: T3, Serine/threonine-protein kinase DCLK2 (Homo sapiens); settings: at 1 µM
# [14] = target: MAP kinase-activated protein kinase 2 (Homo sapiens) (UniProt P49137); settings: at 0.1 µM
# MAP kinase-activated protein kinase 2 (Homo sapiens), sequence (P49137 whole entry, looked up): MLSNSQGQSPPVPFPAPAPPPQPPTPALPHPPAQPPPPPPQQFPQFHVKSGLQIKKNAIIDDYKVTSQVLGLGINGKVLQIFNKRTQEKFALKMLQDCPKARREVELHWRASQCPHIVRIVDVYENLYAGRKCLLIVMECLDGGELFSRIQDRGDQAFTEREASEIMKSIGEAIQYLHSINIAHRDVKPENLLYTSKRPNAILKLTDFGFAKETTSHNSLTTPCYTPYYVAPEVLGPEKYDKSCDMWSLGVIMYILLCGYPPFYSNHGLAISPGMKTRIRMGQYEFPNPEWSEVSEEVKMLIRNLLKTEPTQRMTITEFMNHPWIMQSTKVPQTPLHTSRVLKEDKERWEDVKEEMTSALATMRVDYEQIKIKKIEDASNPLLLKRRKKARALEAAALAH
# [15] = target: MAP kinase-activated protein kinase 2 (Homo sapiens) (UniProt P49137); settings: at 1 µM
# [16] = target: MAP kinase-activated protein kinase 3 (Homo sapiens) (UniProt Q16644); settings: at 0.1 µM
# MAP kinase-activated protein kinase 3 (Homo sapiens), sequence (Q16644 whole entry, looked up): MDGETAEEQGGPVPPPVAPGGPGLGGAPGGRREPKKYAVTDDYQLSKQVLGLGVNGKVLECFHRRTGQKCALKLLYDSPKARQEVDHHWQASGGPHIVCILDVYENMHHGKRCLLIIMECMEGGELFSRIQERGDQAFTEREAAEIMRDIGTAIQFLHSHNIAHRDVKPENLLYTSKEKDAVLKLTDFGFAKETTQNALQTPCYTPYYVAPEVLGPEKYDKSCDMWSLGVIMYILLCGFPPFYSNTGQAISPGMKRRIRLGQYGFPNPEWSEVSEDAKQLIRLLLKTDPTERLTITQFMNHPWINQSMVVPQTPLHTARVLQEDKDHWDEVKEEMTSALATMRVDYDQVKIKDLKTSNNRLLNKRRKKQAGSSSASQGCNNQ
# [17] = target: MAP kinase-activated protein kinase 3 (Homo sapiens) (UniProt Q16644); settings: at 1 µM
# [18] = target: Serine/threonine-protein kinase MARK1 (Homo sapiens) (UniProt Q9P0L2); settings: at 0.1 µM
# Serine/threonine-protein kinase MARK1 (Homo sapiens), sequence (Q9P0L2 whole entry, looked up): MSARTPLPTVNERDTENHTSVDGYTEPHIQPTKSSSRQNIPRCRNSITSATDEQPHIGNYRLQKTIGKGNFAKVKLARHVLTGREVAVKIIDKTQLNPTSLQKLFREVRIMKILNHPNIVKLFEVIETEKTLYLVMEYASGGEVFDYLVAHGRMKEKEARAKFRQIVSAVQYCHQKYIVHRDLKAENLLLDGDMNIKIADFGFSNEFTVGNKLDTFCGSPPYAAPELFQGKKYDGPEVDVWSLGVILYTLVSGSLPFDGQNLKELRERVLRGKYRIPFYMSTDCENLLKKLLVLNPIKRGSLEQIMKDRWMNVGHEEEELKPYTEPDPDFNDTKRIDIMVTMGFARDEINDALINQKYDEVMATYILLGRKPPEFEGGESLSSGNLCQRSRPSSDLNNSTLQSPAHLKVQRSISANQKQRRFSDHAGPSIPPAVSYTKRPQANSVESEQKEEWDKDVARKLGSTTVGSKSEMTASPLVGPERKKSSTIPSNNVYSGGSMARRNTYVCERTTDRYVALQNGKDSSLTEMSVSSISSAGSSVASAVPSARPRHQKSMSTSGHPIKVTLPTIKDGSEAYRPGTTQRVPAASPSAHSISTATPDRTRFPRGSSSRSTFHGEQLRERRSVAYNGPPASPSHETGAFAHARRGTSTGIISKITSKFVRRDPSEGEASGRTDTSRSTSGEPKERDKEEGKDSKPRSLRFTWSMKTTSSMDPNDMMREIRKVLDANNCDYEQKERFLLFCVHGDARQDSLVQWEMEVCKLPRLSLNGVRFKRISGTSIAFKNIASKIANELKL
# [19] = target: Serine/threonine-protein kinase MARK1 (Homo sapiens) (UniProt Q9P0L2); settings: at 1 µM
# [20] = target: MAP/microtubule affinity-regulating kinase 3 (Homo sapiens) (UniProt P27448); settings: at 0.1 µM;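 note: mean percent inhibition of MARK3 kinase activity, measured within the GSK PKIS screening panel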
# Calcium/calmodulin-dependent protein kinase type II subunit delta (Homo sapiens), sequence (Q13557 whole entry): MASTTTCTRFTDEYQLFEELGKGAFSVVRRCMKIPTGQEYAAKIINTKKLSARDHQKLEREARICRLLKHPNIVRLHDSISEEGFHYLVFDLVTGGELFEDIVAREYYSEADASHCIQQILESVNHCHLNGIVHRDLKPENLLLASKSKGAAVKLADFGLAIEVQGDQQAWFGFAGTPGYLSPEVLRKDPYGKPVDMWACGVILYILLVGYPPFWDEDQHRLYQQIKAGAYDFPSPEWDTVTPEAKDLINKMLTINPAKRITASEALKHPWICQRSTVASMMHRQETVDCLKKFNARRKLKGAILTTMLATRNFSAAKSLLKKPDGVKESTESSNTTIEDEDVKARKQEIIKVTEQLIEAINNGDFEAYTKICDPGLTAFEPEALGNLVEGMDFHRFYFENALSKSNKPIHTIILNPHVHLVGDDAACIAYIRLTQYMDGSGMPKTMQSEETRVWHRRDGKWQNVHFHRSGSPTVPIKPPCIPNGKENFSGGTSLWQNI
# Calcium/calmodulin-dependent protein kinase type II subunit alpha (Homo sapiens), sequence (Q9UQM7 whole entry): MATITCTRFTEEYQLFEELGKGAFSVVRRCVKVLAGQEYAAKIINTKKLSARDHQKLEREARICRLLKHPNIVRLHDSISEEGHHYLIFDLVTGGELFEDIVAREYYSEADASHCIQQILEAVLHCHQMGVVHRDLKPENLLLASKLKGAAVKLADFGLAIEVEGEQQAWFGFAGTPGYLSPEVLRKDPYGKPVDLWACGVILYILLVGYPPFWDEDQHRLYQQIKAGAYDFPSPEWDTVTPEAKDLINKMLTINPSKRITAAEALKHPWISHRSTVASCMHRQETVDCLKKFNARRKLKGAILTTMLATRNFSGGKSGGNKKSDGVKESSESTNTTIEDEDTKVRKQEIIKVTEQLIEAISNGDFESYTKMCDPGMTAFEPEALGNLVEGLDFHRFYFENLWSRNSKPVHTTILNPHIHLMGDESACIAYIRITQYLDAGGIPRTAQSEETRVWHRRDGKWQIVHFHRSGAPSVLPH
SMILES,inhibition [1] [%],inhibition [2] [%],inhibition [3] [%],inhibition [4] [%],inhibition [5] [%],inhibition [6] [%],inhibition [7] [%],inhibition [8] [%],inhibition [9] [%],inhibition [10] [%],inhibition [11] [%],inhibition [12] [%],inhibition [13] [%],inhibition [14] [%],inhibition [15] [%],inhibition [16] [%],inhibition [17] [%],inhibition [18] [%],inhibition [19] [%],inhibition [20] [%]
N#Cc1cccc(Nc2ncc(-c3ccccc3)o2)c1,1.79,0.08,2.56,-2.03,-2.55,0.93,2.48,1.04,2.58,2.18,2.82,-0.77,0.28,0.9,1.11,-0.02,2.79,1.98,5.43,-0.93
CN(C)CCNC(=O)Nc1ccc(N(C)c2ccnc(Nc3ccc(CS(C)(=O)=O)cc3)n2)cc1,4.63,4.54,5.02,0.83,-0.68,3.83,0.79,3.72,11.9,3.93,4.89,2.39,1.2,1.53,1.45,2.22,2.99,4.47,9.32,6.51
CS(=O)(=O)CCNCc1ccc(-c2ccc3ncnc(Nc4ccc(OCc5ccccc5)cc4)c3c2)o1,-1,2.72,1.68,2.07,-0.36,-1.5,0.28,3.41,12.9,3.08,1.36,1.31,1.03,1.2,0.72,3.13,2.48,3.03,2.05,0.62
CC(C)c1ccc(-c2cc(-c3c[nH]nc3-c3ccccn3)ccn2)cc1,-0.49,-0.8,1.63,0.73,1.62,-0.13,1.92,0.27,0.77,0.1,-0.6,0.39,-0.35,0.58,-0.11,0.63,6.51,1.23,1.49,-3.53
Cc1cc(O)cc(C)c1/C=C/c1cncc(C(=O)OC(C)(C)C)c1,3.26,2.39,5.41,0.08,1.35,2.4,3.47,0.86,2.31,1.5,1.3,4.19,6.15,1.72,1,1.97,2.47,2.3,2.93,2.5
O=C(O[C@H]1CN[C@H](C#Cc2cc3ncnc(Nc4ccc5c(ccn5Cc5cc(F)ccc5F)c4)c3s2)C1)N1CCOCC1,3.57,4.06,3.62,0.33,1.34,-1.01,-1.69,-0.02,6.4,-3.56,-3.4,1.07,-1.18,-0.3,-1.2,-1.09,-1.03,4.09,3.3,1.37
CCN1CCC(C(=O)Nc2n[nH]c3nnc(-c4cccc(F)c4F)cc23)CC1,-1.33,-0.8,-0.61,0.3,-1.03,-2.25,0.59,-0.57,0.65,-0.72,-1.64,-0.76,-0.98,-0.95,-0.88,-0.17,-1.03,0.92,2.69,-0.37
COC(=O)Nc1nc2ccc(Oc3ccc(NC(=O)Nc4cc(C(F)(F)F)ccc4F)cc3)cc2s1,0.75,0.25,1.63,0.98,2.48,-6.7,0.48,-0.62,-0.04,-0.48,-1.22,-1.5,-7.94,0.26,-0.42,7.74,20.3,0.76,0.29,0.41
Cc1cc(O)cc(C)c1/C=C/c1cncc(C(N)=O)c1,2.76,2.47,6.44,0.89,1.57,2.8,0.66,0.67,4,1.68,1.91,1.42,3.35,1.06,0.98,1.57,1.76,2.85,3.03,3.52
